Laboratory results taken from the supplement of paper PMC8371130.
Counter-ions that a name gives are not always drawn.

Test system: HL-1
Assay: relative cell viability (CellTiter-Glo) vs DMSO control (% of DMSO control); higher = more viable cells
Procedure, shortened: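 One day after HL-1 mouse atrial cardiomyocytes were plated (1000 cells per well, 384-well plates) with compounds at 40, 200, 1000 or 5000 nM in 0.01% DMSO, they were transferred to a hypoxic workstation at 1% O2. After 48 h there, the cells were reoxygenated for 24 h in a normal incubator, and comparison cells stayed in normoxia throughout the same time. Cell viability was quantified with CellTiter-Glo luminescence and normalised to vehicle-treated control cells.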

[1] = oxygen condition: hypoxia 48 h (1% O2) + reoxygenation 24 h, 40 nM
[2] = oxygen condition: hypoxia 48 h (1% O2) + reoxygenation 24 h, 200 nM
[3] = oxygen condition: hypoxia 48 h (1% O2) + reoxygenation 24 h, 1000 nM
[4] = oxygen condition: hypoxia 48 h (1% O2) + reoxygenation 24 h, 5000 nM
[5] = oxygen condition: normoxia 72 h, 40 nM
[6] = oxygen condition: normoxia 72 h, 200 nM
[7] = oxygen condition: normoxia 72 h, 1000 nM
[8] = oxygen condition: normoxia 72 h, 5000 nM

SMILES	relative cell viability [1]	relative cell viability [2]	relative cell viability [3]	relative cell viability [4]	relative cell viability [5]	relative cell viability [6]	relative cell viability [7]	relative cell viability [8]
CN1[C@@H]2CC[C@H]1C[C@@H](OC(=O)c1c[nH]c3ccccc13)C2 [Tropisetron]	99.6	103	100	104	98.7	101	104	66
CN(Cc1cc(Br)cc(Br)c1N)C1CCCCC1 [Bromhexine HCl]	97.5	96.2	99.9	102	104	108	98.4	108
NC(N)=Nc1nc(CSCC/C(N)=N/S(N)(=O)=O)cs1 [Famotidine]	103	101	114	120	107	101	97.9	108
CCN(CC)CCOc1ccc(C(=C(Cl)c2ccccc2)c2ccccc2)cc1 [Clomifene citrate]	101	104	107	35.1	111	106	98.2	6.57
Nc1[nH]cnc2ncnc1-2 [Adenine]	101	97.9	98.1	109	102	95.5	98.6	106
CC[C@@H]1C(=O)OC[C@@H]1Cc1cncn1C [Pilocarpine HCl]	104	111	105	110	115	104	106	119
OC(CCN1CCCCC1)(c1ccccc1)C1CC2C=CC1C2 (stereo unspecified) [Biperiden HCl]	106	104	93.9	108	106	106	106	100
Cc1ncc([N+](=O)[O-])n1CC(O)CCl (stereo unspecified) [Ornidazole]	106	109	123	115	108	108	103	117
C[C@H](CS)C(=O)N1CCC[C@H]1C(=O)O [Captopril]	108	103	105	109	105	97.2	106	113
CC1=C(/C=C/C(C)=C/C=C/C(C)=C\C(=O)O)C(C)(C)CCC1 [Isotretinoin]	103	102	105	111	116	104	107	112
CC(=O)O[C@@]12CO[C@@H]1C[C@H](O)[C@@]1(C)C(=O)[C@H](O)C3=C(C)[C@@H](OC(=O)[C@H](O)[C@@H](NC(=O)OC(C)(C)C)c4ccccc4)C[C@@](O)([C@@H](OC(=O)c4ccccc4)[C@H]21)C3(C)C [Docetaxel]	26.9	24.1	27.2	29.3	19.3	23	22.6	23.6
COc1ccc(CC(C)NCC(O)c2ccc(O)c(NC=O)c2)cc1 (stereo unspecified) [Formoterol hemifumarate]	100	98.7	102	111	104	106	98.9	106
O=C1[C@H](CC[C@H](O)c2ccc(F)cc2)[C@@H](c2ccc(O)cc2)N1c1ccc(F)cc1 [Ezetimibe]	111	104	108	115	111	112	116	112
CCOc1ccc2ccccc2c1C(=O)N[C@@H]1C(=O)N2[C@@H]1SC(C)(C)[C@@H]2C(=O)O [nafcillin sodium monohydrate]	92.6	104	105	109	99.1	101	103	107
CNC[C@H](O)c1ccc(O)c(O)c1 [Epinephrine bitartrate]	99.2	98.8	97.2	6.86	101	102	98.4	3.42
CC1(C)S[C@@H]2[C@H](NC(=O)[C@H](NC(=O)N3CCNC3=O)c3ccccc3)C(=O)N2[C@H]1C(=O)O [Azlocillin sodium salt]	102	102	106	110	101	104	112	116
CN(C)CC/C=C1/c2ccccc2COc2ccc(CC(=O)O)cc21 [Olopatadine hydrochloride]	93	92.6	92.2	99.1	89.6	91.6	97.1	102
CC(O)(P(=O)(O)O)P(=O)(O)O [Etidronate]	95.8	96.9	99.7	109	95.1	96.5	95.9	105
Cc1cccc(N(C)C(=S)Oc2ccc3ccccc3c2)c1 [Tolnaftate]	91.4	102	100	105	102	101	105	103

SMILES	relative cell viability [1]	relative cell viability [2]	relative cell viability [3]	relative cell viability [4]	relative cell viability [5]	relative cell viability [6]	relative cell viability [7]	relative cell viability [8]
CC(C)CC(N)=O [Isovaleramide]	96.1	91.3	96.4	112	96.3	90.2	87.8	104
CCOC(=O)[C@H](CCc1ccccc1)N[C@@H](C)C(=O)N1CCC[C@H]1C(=O)O [Enalapril maleate]	101	101	103	105	98.5	103	99.2	99
Clc1ccc2c(c1)C(N1CCNCC1)=Nc1ccccc1O2 [Amoxapine]	102	100	104	109	98.5	105	111	113
COC(=O)[C@H](c1ccccc1Cl)N1CCc2sccc2C1 [Clopidogrel]	105	103	106	111	108	111	105	119
CS(=O)(=O)c1ccc([C@@H](O)[C@@H](CO)NC(=O)C(Cl)Cl)cc1 [Thiamphenicol]	104	104	109	104	101	96.9	95.9	86.5
CCCNC(C)C(=O)Nc1c(C)csc1C(=O)OC (stereo unspecified) [Articaine HCl]	105	103	57.4	105	103	101	103	107
C=C1/C(=C\C=C2/CCC[C@]3(C)[C@@H]([C@H](C)CCCC(C)(C)O)CC[C@@H]23)C[C@@H](O)C[C@@H]1O [Calcitriol]	90.8	91.2	92.9	91	94.5	92.6	93.6	89.9
CCCc1nc2c(C)cc(-c3nc4ccccc4n3C)cc2n1Cc1ccc(-c2ccccc2C(=O)O)cc1 [Telmisartan]	107	102	105	101	105	104	107	109
CC1=C(/C=C/C(C)=C/C=C/C(C)=C/C=C/C=C(C)/C=C/C=C(C)/C=C/C2=C(C)CCCC2(C)C)C(C)(C)CCC1 [Beta Carotene]	96.9	95.3	99.9	104	104	92.9	104	104
C=C(c1ccc(C(=O)O)cc1)c1cc2c(cc1C)C(C)(C)CCC2(C)C [Bexarotene]	103	102	109	107	106	107	107	95.4
Cc1cccc(Nc2ccccc2C(=O)O)c1C [Mefenamic acid]	96.6	93.4	102	113	100	105	111	110
O=C1NC(=O)C(c2ccccc2)(c2ccccc2)N1 [Phenytoin]	98.3	97.9	98.1	103	95.4	61.2	93.3	99.4
N#C[C@@H]1CCCN1C(=O)CNC12CC3CC(CC(O)(C3)C1)C2 [Vildagliptin]	63.4	104	114	117	103	95.7	99	119
CNCCCC12CCC(c3ccccc31)c1ccccc12 [Maprotiline hydrochloride]	98.7	103	93.4	83.3	98.7	102	102	87.7
CCCc1ncc(C[n+]2ccccc2C)c(N)n1 [Amprolium HCl]	104	104	108	110	97.4	104	110	100
O=C(O)/C=C/c1ccc(Cn2ccnc2)cc1 [Ozagrel HCl]	103	102	102	96.7	90.2	96.8	104	97.8
COc1nc(N)nc2c1ncn2[C@@H]1O[C@H](CO)[C@@H](O)[C@@H]1O [Nelarabine]	113	114	112	112	111	112	108	111
CCOc1nc2cccc(C(=O)O)c2n1Cc1ccc(-c2ccccc2-c2noc(=O)[nH]2)cc1 [Azilsartan]	104	108	111	115	109	110	114	111
